From PubChem BioAssay AID1159580 (chemical genetic matrix, 2015)
The whole screen tested about 5,500 compounds, of which about 2,000 (36%) were called active. Inconclusive results (about 18%) are left out. No stated cut-off is given here; in the data, active means normalized growth mostly below about 0.91 (no sharp cut-off); inconclusive means no clear call, values can overlap the other calls; inactive means mostly above about 0.92. Some of the results follow.

Experiment: chemical genetic growth profiling, strain panel (AID 1159580);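 further: tested at 20 µM; growth read once vehicle control cultures reached saturation at 30 °C; 1 = growth at the plate median or of vehicle wells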
Conditions: growth OD
[1] = S. cerevisiae deletion strains, locus YDL101C, strain DUN1, stronger effect = lower value
[2] = S. cerevisiae deletion strains, locus YHR030C, strain SLT2, stronger effect = lower value
[3] = S. cerevisiae deletion strains, locus YMR307W, strain GAS1, stronger effect = lower value
[4] = S. cerevisiae deletion strains, locus YNL322C, strain KRE1, stronger effect = lower value
[5] = S. cerevisiae deletion strains, locus YPL055C, strain LGE1, stronger effect = lower value
[6] = S. cerevisiae deletion strains, locus YPL241C, strain CIN2, stronger effect = lower value

Measured: normalized growth

Cc1ccc(C)c(CSc2nc(C3CCCCC3)c(C#N)c(=O)[nH]2)c1
inactive: S. cerevisiae deletion strains, locus YAR019C, strain CDC15, stronger effect = lower value 0.979 | S. cerevisiae deletion strains, locus YBL105C, strain PKC1, stronger effect = lower value 0.975 | S. cerevisiae deletion strains, locus YBR135W, strain CKS1, stronger effect = lower value 0.964 | S. cerevisiae deletion strains, locus YBR136W, strain MEC1, stronger effect = lower value 0.98 | S. cerevisiae deletion strains, locus YBR160W, strain CDC28, stronger effect = lower value 0.98 | S. cerevisiae deletion strains, locus YDL017W, strain CDC7, stronger effect = lower value 0.981 | S. cerevisiae deletion strains, locus YDL028C, strain MPS1, stronger effect = lower value 0.985 | [1] 0.983 | S. cerevisiae deletion strains, locus YDL108W, strain KIN28, stronger effect = lower value 0.985 | S. cerevisiae deletion strains, locus YDL132W, strain cdc53, stronger effect = lower value 0.973 | S. cerevisiae deletion strains, locus YDL214C, strain PRR2, stronger effect = lower value 1 | S. cerevisiae deletion strains, locus YDR052C, strain DBF4, stronger effect = lower value 0.968 | S. cerevisiae deletion strains, locus YDR054C, strain cdc34, stronger effect = lower value 0.983 | S. cerevisiae deletion strains, locus YDR226W, strain ADK1, stronger effect = lower value 0.984 | S. cerevisiae deletion strains, locus YDR477W, strain SNF1, stronger effect = lower value 1 | S. cerevisiae deletion strains, locus YER123W, strain YCK3, stronger effect = lower value 1.01 | S. cerevisiae deletion strains, locus YER133W, strain GLC7, stronger effect = lower value 1.01 | S. cerevisiae deletion strains, locus YFL009W, strain cdc4, stronger effect = lower value 0.981 | S. cerevisiae deletion strains, locus YFL029C, strain CAK1, stronger effect = lower value 0.983 | S. cerevisiae deletion strains, locus YFR003C, strain YPI1, stronger effect = lower value 0.98 | S. cerevisiae deletion strains, locus YFR019W, strain FAB1, stronger effect = lower value 0.992 | S. cerevisiae deletion strains, locus YFR028C, strain CDC14, stronger effect = lower value 0.975 | S. cerevisiae deletion strains, locus YGR040W, strain KSS1, stronger effect = lower value 1.02 | S. cerevisiae deletion strains, locus YGR052W, strain FMP48, stronger effect = lower value 1.11 | S. cerevisiae deletion strains, locus YGR092W, strain DBF2, stronger effect = lower value 0.987 | S. cerevisiae deletion strains, locus YHR079C, strain IRE1, stronger effect = lower value 1.12 | S. cerevisiae deletion strains, locus YHR082C, strain KSP1, stronger effect = lower value 1.14 | S. cerevisiae deletion strains, locus YHR205W, strain SCH9, stronger effect = lower value 0.988 | S. cerevisiae deletion strains, locus YIL147C, strain SLN1, stronger effect = lower value 0.971 | S. cerevisiae deletion strains, locus YJL095W, strain BCK1, stronger effect = lower value 1.12 | S. cerevisiae deletion strains, locus YJL128C, strain PBS2, stronger effect = lower value 0.981 | S. cerevisiae deletion strains, locus YJL157C, strain FAR1, stronger effect = lower value 1 | S. cerevisiae deletion strains, locus YJR016C, strain ILV3, stronger effect = lower value 0.989 | S. cerevisiae deletion strains, locus YJR066W, strain TOR1 (second series), stronger effect = lower value 0.99 | S. cerevisiae deletion strains, locus YJR066W, strain TOR1, stronger effect = lower value 1.17 | S. cerevisiae deletion strains, locus YKL048C, strain ELM1, stronger effect = lower value 0.98 | S. cerevisiae deletion strains, locus YKL067W, strain YNK1, stronger effect = lower value 0.98 | S. cerevisiae deletion strains, locus YKL101W, strain HSL1, stronger effect = lower value 0.992 | S. cerevisiae deletion strains, locus YKL193C, strain SDS22, stronger effect = lower value 0.97 | S. cerevisiae deletion strains, locus YKL203C, strain TOR2, stronger effect = lower value 1.09 | S. cerevisiae deletion strains, locus YLR113W, strain HOG1, stronger effect = lower value 1.06 | S. cerevisiae deletion strains, locus YLR133W, strain CKI1, stronger effect = lower value 0.984 | S. cerevisiae deletion strains, locus YLR403W, strain SFP1, stronger effect = lower value 0.999 | S. cerevisiae deletion strains, locus YML070W, strain DAK1, stronger effect = lower value 1 | S. cerevisiae deletion strains, locus YMR001C, strain CDC5, stronger effect = lower value 0.971 | S. cerevisiae deletion strains, locus YMR205C, strain PFK2 (second series), stronger effect = lower value 0.99 | S. cerevisiae deletion strains, locus YMR277W, strain FCP1, stronger effect = lower value 0.978 | S. cerevisiae deletion strains, locus YNL006W, strain LST8, stronger effect = lower value 0.978 | S. cerevisiae deletion strains, locus YNL020C, strain ARK1, stronger effect = lower value 0.982 | S. cerevisiae deletion strains, locus YNL161W, strain CBK1, stronger effect = lower value 0.984 | S. cerevisiae deletion strains, locus YNL183C, strain NPR1, stronger effect = lower value 1.11 | S. cerevisiae deletion strains, locus YNL207W, strain RIO2, stronger effect = lower value 0.995 | S. cerevisiae deletion strains, locus YNL222W, strain SSU72, stronger effect = lower value 0.972 | S. cerevisiae deletion strains, locus YNL307C, strain MCK1 (second series), stronger effect = lower value 0.996 | S. cerevisiae deletion strains, locus YOL078W, strain AVO1, stronger effect = lower value 0.982 | S. cerevisiae deletion strains, locus YOL136C, strain PFK27, stronger effect = lower value 1.01 | S. cerevisiae deletion strains, locus YOR061W, strain CKA2, stronger effect = lower value 0.996 | S. cerevisiae deletion strains, locus YOR119C, strain RIO1, stronger effect = lower value 1.04 | S. cerevisiae deletion strains, locus YOR231W, strain MKK1, stronger effect = lower value 1.1 | S. cerevisiae deletion strains, locus YOR329C, strain SCD5, stronger effect = lower value 0.985 | S. cerevisiae deletion strains, locus YPL031C, strain PHO85, stronger effect = lower value 1.01 | S. cerevisiae deletion strains, locus YPL153C, strain RAD53, stronger effect = lower value 1.01 | S. cerevisiae deletion strains, locus YPL204W, strain HRR25, stronger effect = lower value 1 | S. cerevisiae deletion strains, locus YPL209C, strain IPL1, stronger effect = lower value 0.988 | S. cerevisiae deletion strains, locus YPL256C, strain CLN2, stronger effect = lower value 1.12 | S. cerevisiae deletion strains, locus YPR025C, strain CCL1, stronger effect = lower value 0.973 | S. cerevisiae deletion strains, locus YPR106W, strain ISR1, stronger effect = lower value 0.987 | S. cerevisiae deletion strains, locus YPR111W, strain DBF20, stronger effect = lower value 0.977 | S. cerevisiae deletion strains, strain NNK1, stronger effect = lower value 0.994 | S. cerevisiae deletion strains, strain TSCII, stronger effect = lower value 0.981
active: [2] 1.18 [resistant]

NCc1cc(=O)[nH]o1
inactive: S. cerevisiae deletion strains, locus YAL040C, strain CLN3, stronger effect = lower value 1.05 | S. cerevisiae deletion strains, locus YCL061C, strain MRC1 (second series), stronger effect = lower value 1 | S. cerevisiae deletion strains, locus YDR363W, strain ESC2, stronger effect = lower value 1.01 | S. cerevisiae deletion strains, locus YER002W, strain NOP16, stronger effect = lower value 1.02 | [3] 1 | S. cerevisiae deletion strains, locus YNL175C, strain NOP13, stronger effect = lower value 1 | S. cerevisiae deletion strains, locus YNL197C, strain WHI3, stronger effect = lower value 1.02 | S. cerevisiae deletion strains, locus YNL224C, strain SQS1, stronger effect = lower value 1.01 | [4] 1.01 | S. cerevisiae deletion strains, locus YOR083W, strain WHI5 (second series), stronger effect = lower value 1 | [5] 1.01 | [6] 0.989

O=C(COc1ccc2c(c1)OCO2)N1CCN(c2ncc(C(F)(F)F)cc2Cl)CC1
inactive: S. cerevisiae deletion strains, locus YAL013W, strain DEP1, stronger effect = lower value 0.993 | S. cerevisiae deletion strains, locus YBR229C, strain ROT2, stronger effect = lower value 1 | S. cerevisiae deletion strains, locus YCL061C, strain MRC1, stronger effect = lower value 0.983 | [1] 1.03 | S. cerevisiae deletion strains, locus YDR150W, strain NUM1, stronger effect = lower value 0.997 | S. cerevisiae deletion strains, locus YEL061C, strain CIN8, stronger effect = lower value 0.948 | S. cerevisiae deletion strains, locus YGR078C, strain PAC10, stronger effect = lower value 0.996 | S. cerevisiae deletion strains, locus YHR087W, strain rtc3, stronger effect = lower value 0.977 | S. cerevisiae deletion strains, locus YJL187C, strain SWE1, stronger effect = lower value 1 | S. cerevisiae deletion strains, locus YJR043C, strain POL32, stronger effect = lower value 1.03 | S. cerevisiae deletion strains, locus YJR075W, strain HOC1, stronger effect = lower value 0.984 | S. cerevisiae deletion strains, locus YKL190W, strain CNB1, stronger effect = lower value 0.963 | S. cerevisiae deletion strains, locus YLR039C, strain RIC1, stronger effect = lower value 0.876 | S. cerevisiae deletion strains, locus YLR058C, strain SHM2 (second series), stronger effect = lower value 0.998 | S. cerevisiae deletion strains, locus YLR262C, strain YPT6, stronger effect = lower value 0.885 | S. cerevisiae deletion strains, locus YML094W, strain GIM5, stronger effect = lower value 0.964 | S. cerevisiae deletion strains, locus YMR219W, strain ESC1, stronger effect = lower value 0.994 | S. cerevisiae deletion strains, locus YMR263W, strain SAP30, stronger effect = lower value 1.01 | [3] 0.791 | S. cerevisiae deletion strains, locus YNL153C, strain GIM3, stronger effect = lower value 0.978 | S. cerevisiae deletion strains, locus YNL298W, strain CLA4 (second series), stronger effect = lower value 0.944 | [4] 0.987 | S. cerevisiae deletion strains, locus YNR030W, strain Alg12, stronger effect = lower value 0.92 | S. cerevisiae deletion strains, locus YOL006C, strain TOP1, stronger effect = lower value 0.999 | [5] 1.03 | [6] 1.06 | S. cerevisiae deletion strains, locus YPR135W, strain CTF4, stronger effect = lower value 0.802 | S. cerevisiae strains, strain wild type, stronger effect = lower value 0.985
active: [2] 0.55 | S. cerevisiae deletion strains, locus YLR085C, strain ARP6, stronger effect = lower value 0.7
